Assay outcomes: PubChem BioAssay, National Center for Advancing Translational Sciences (NCATS)
RORg inh: ROR gamma (mouse) transcription inhibition; P51450; Drosophila S2 Gal4-RORgamma UAS-luciferase reporter, 20 h; Potency, µM (titrated, usually from 53.6 µM), for inactives: at the top dose activity change, negative = inhibition, actives largely listed as inhibitors; 5.4% of 310,000 active; AID 2551; note: nearly all actives have a fitted effect of over 60% in size
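Compounds are pin-transferred onto Drosophila Schneider cells expressing a copper-inducible Gal4–ROR gamma transactivation domain fusion. After 1 hr, copper sulfate is added to 700 uM final; luciferase is read 20 hr later.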
DT40 TDP1 no CPT: qHTS for Inhibitors of human tyrosyl-DNA phosphodiesterase 1 (TDP1): qHTS in cells in absence of CPT; DT40 Tdp1-/- hTDP1 cells, no CPT, ATP luminescence, 48 h; 15% of 420,000 active; Potency, µM (highest dose often 46.2 µM), for the others: at the highest dose activity change, negative = growth inhibition, most hits filed as inhibitors; note: nearly all actives have a fitted effect of over 55% in size
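Cells were dispensed at 400 per well, compounds added by pin tool, plates incubated ≥48 hr at 37 °C, then CellTiter-Glo added for 30 min at room temperature before luminescence reading. Line: DT40 Tdp1-/- complemented with hTDP1; camptothecin omitted.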
DT40 TDP1 CPT: DT40-hTDP1 cell growth loss with CPT. chicken DT40 Tdp1-/-;hTDP1 cells + 20 nM CPT, ATP luminescence, 48 h. Potency, µM (top dose mostly 46.2 µM), inactives show at the top dose activity change, negative = growth inhibition, actives largely listed as inhibitors. 12% of 420,000 active. AID 686979; note: nearly all actives have a fitted effect of over 55% in size
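Chicken DT40 Tdp1-/- cells complemented with human TDP1, 400 cells/well, exposed to compounds plus 20 nM camptothecin for at least 48 h at 37 C; viability read as ATP content by CellTiter-Glo luminescence.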
12-LOX inh: blocks human arachidonate 12S-lipoxygenase. P18054. Potency, µM (top dose mostly 108 µM), without a hit: at the top dose activity change, negative = inhibition, actives largely listed as inhibitors. purified 12hLO, xylenol orange hydroperoxide absorbance. 1.1% of 580,000 active
Target sequence (P18054 whole entry, looked up): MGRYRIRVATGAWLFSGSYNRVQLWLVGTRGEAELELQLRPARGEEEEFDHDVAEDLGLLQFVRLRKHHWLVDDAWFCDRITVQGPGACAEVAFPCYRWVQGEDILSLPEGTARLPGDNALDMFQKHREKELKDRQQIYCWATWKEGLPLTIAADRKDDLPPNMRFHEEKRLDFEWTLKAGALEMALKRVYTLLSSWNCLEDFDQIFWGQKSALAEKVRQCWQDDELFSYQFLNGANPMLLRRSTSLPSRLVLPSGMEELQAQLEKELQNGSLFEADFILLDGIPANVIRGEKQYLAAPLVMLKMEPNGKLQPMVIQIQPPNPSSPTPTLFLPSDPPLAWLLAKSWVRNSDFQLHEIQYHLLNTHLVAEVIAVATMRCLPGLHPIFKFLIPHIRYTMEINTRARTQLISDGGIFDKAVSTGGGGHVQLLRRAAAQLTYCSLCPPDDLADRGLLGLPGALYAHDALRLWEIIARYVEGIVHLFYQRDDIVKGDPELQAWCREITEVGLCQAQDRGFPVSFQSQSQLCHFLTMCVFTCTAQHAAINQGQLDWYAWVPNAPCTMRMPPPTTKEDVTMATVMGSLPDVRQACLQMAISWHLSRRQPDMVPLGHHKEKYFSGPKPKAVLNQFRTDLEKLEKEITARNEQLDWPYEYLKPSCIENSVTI
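Purified human 12hLO at 150 nM in 25 mM Hepes, 0.01% Triton X-100, pH 7.0, preincubated 15 min at room temperature with compound. Reaction started with 40 uM arachidonic acid, 30 min at room temperature. Hydroperoxide measured by Fe-xylenol orange, 573/405 nm absorbance ratio.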
ELG1 DNA repair: inhibitors of ELG1-dependent DNA repair in HEK293T cells | 2.3% of 330,000 active | AID 504467 | HEK293T ELG1-luciferase reporter, luminescence, 16 h; DNA damage induced by 5-fluorouridine | Potency, µM (series often up to 46.1 µM), for the others: top-dose activity change, negative = inhibition, usual class: inhibitors; note: nearly all actives have a fitted effect of over 55% in size
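HEK293T cells expressing luciferase-tagged ELG1 (2,000/well) received 5-Fluorouridine plus compound or DMSO for 16 hr at 37 °C. Luciferase was read by ONE-Glo luminescence after 30 min at room temperature.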
VP16 counter: inhibits Gal4-VP16 luciferase reporter, ROR gamma counter-screen; Drosophila S2 Gal4-VP16 UAS-luciferase, luminescence, 20 h; Potency, µM (top dose mostly 53.6 µM), inactives show at the highest dose activity, negative = inhibition, hits mostly inhibitors; 3.5% of 310,000 active; AID 2546;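 note: Gal4-VP16 expression switched on by copper sulfate through the metallothionein promoter; nearly all actives have a fitted effect of over 50% in size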
* = called active by the depositor; i = inactive; ? = inconclusive; / = not tested or not shown; [ ] = remark or other dose. Most compounds without a hit are left out; they make up all but 15% or so of the library. Calls come from the whole dose curve; as a rule, active = well fitted curve in the direction sought with a large enough effect; inconclusive = small, poorly fitted or top-dose-only effect, or another doubt; inactive = no such curve, though single readings can be large; an effect the other way counts as inactive or inconclusive. % is set by controls: 0 for no effect and ±100 for the full control effect; potency is the fitted concentration of half-maximal effect.

SMILES	RORg inh	DT40 TDP1 no CPT	DT40 TDP1 CPT	12-LOX inh	ELG1 DNA repair	VP16 counter
CN1CCCC1CCNc1ccc2oc3ccccc3c(=O)c2c1 (stereo not drawn)	8.9µM*	?	?	-1%	?	?
O=C(CSc1ccc(Cl)cc1)OCC(=O)c1ccc2c(c1)OCCO2	/	/	/	-1%	/	/
O=C(CSc1nc2ccccc2s1)N1c2ccccc2Sc2ccc(Cl)cc21	-1%	?	?	-12%	-4%	-5%
COc1ccc(N(C)C(=O)c2nc(-c3cccc(F)c3)n3c2CCCCC3)c(OC)c1	/	?	?	-1%	/	/
CC(=O)N1CCc2c(sc3c2c(=O)n(CCc2ccccc2)c(=O)n3CC(=O)Nc2ccc(C)c(F)c2)C1	/	?	23µM*	-8%	/	/
CC(C)NC(=O)CN1CCN(C(c2ccnc3ccccc23)c2nnnn2-c2ccc3c(c2)OCCO3)CC1 (stereo not drawn)	/	-22%	-30%	-4%	/	/
COc1ccccc1NC(=O)C(=O)NCCC1CCCCN1S(=O)(=O)c1cccs1 (stereo not drawn)	/	18µM*	29µM*	-2%	?	/
O=C(N/N=C/c1cccc2nccnc12)c1ccncc1	?	?	?	i	3%	-8%
O=C(NNC(=O)c1ccc(NC(=O)c2ccccc2)cc1)c1ccccc1	-15%	?	-23%	0%	?	-7%
CCNc1nc2c(s1)C(c1cccnc1)CC(=O)N2 (stereo not drawn)	/	/	/	-10%	/	/
COc1cccc(-c2nc(CCl)cs2)c1	5%	?	21µM*	-10%	5%	-3%
Cc1cccc[n+]1C1C(c2ccc([N+](=O)[O-])cc2)C(C#N)=C(C(=C=[N-])C#N)NC1(O)C1CC1 (stereo not drawn)	-21%	-25%	11%	-13%	-14%	-3%
CCN(Cc1cc(OC)c(OC)c(OC)c1)C(=S)Nc1cccc(SC)c1	-1%	23µM*	?	338%	?	4%
O=C(COC(=O)/C=C/c1ccco1)Nc1ccccc1	-3%	3%	-12%	32%	2%	6%
CC(C)[Si]1(C(C)C)OCC2OC(n3cnc4c(N)ncnc43)C(N)C2O[Si](C(C)C)(C(C)C)O1 (stereo not drawn)	/	12µM*	13µM*	-7%	/	/
O=C(Nc1cccc(S(=O)(=O)N2CCCCC2)c1)c1ccc(S(=O)(=O)C(F)F)cc1	-21%	?	?	-3%	21µM*	?
COc1ccc(C(=O)N2CCc3cc(OC)c(OC)cc3C2c2ccc(OC)c(OC)c2)cc1 (stereo not drawn)	18%	?	?	1%	-10%	-3%
Cn1nc(-c2ccc(OCC(N)=O)cc2)c2ccccc2c1=O	-13%	2%	-2%	0%	?	1%
CCOC(=O)N1CCc2c(sc3c2c(=O)n(Cc2ccccc2)c(=O)n3CC(=O)Nc2ccc(C)cc2C)C1	/	-4%	-7%	-11%	/	/
CC(=O)NCc1ccc(-c2csc(Nc3cccc(C(F)(F)F)c3)n2)o1	/	/	/	10µM*	/	/
CC1CCN(C(=S)NC(=O)c2cccs2)CC1	0.25µM*	?	?	-24%	-25%	0.89µM*
c1ccc(Cc2nnc([C@H]3CCN(C4CCCCC4)C3)o2)cc1	/	/	/	82%[176 µM]	/	/
O=C(/C=C/c1ccc(-c2ccccc2Cl)o1)c1ccc2ccccc2c1	/	/	/	1µM*	/	/
C/C(=N\Nc1nc2ccccc2[nH]1)c1ccc(Cl)s1	2.2µM*	23µM*	?	?	?	2.8µM*
CC(C)Cc1nn2c(=O)cc(CSc3nnc(-c4ccccc4F)o3)nc2s1	/	/	/	13%	/	/
SMILES	RORg inh	DT40 TDP1 no CPT	DT40 TDP1 CPT	12-LOX inh	ELG1 DNA repair	VP16 counter
Cc1ccc(C#N)c(N2CC[C@@H](c3ccc4c(c3)OCO4)[C@H](O)C2)n1	/	/	/	27%	/	/
Cc1ccc(C(=O)N2CCn3c(nnc3C3CCCNC3)C2)cc1 (stereo not drawn)	/	/	/	41%[176 µM]	/	/
CCOc1ccc(/C=N/Nc2ccccn2)cc1OC	10µM*	?	-32%	0%	?	?
Cc1[nH]c(N=Nc2ccccc2)nc1N=Nc1ccccc1	-23%	5.8µM*	5.8µM*	-29%	?	-18%
COC(=O)c1ccc(NCc2cc(O)ccc2O)cc1O	/	3.3µM*	5.2µM*	5µM*	/	/
CCN(c1ccccc1)S(=O)(=O)c1ccc(NC(=S)NC(=O)c2ccc(Br)o2)cc1	4.5µM*	?	?	?	?	16µM*
Cc1ccc(-c2nc3cnccn3c2Nc2ccccc2)o1	?	21µM*	21µM*	?	25%	-24%
CC1CN(C(=O)/C=C/c2ccc3c(c2)OCO3)CC(C)O1 (stereo not drawn)	-4%	-15%	-12%	18%	8%	-1%
CC(C)(C)c1ccc(N/N=C(\C#N)S(=O)(=O)C(C)(C)C)cc1	3%	?	4.6µM*	-16%	?	4%
Cc1ccc2nc(-c3ccc(C)o3)c(Nc3ccc(F)cc3)n2c1	/	?	2%	/	/	/
COC(=O)c1cc(NCc2cccc3ccccc23)ccc1N1CCOCC1	/	/	/	-4%	/	/
O=C1CCCN1Cc1noc(-c2cccc(Cl)c2)n1	/	/	/	14%	/	/
O=[N+]([O-])c1ccc(N2CCN(c3ccccc3)CC2)c2ccncc12	/	/	/	-7%	/	/
Cc1nc2n(c(=O)c1Cc1ccccc1)CN(Cc1ccccn1)CN2c1ccc(F)cc1	/	/	/	-1%	/	/
